# Laboratory results taken from PubChem BioAssay AID624483 (NMMLSC, 2012).
# Screen size: about 360,000 compounds; about 11,000 (3.1%) were called active. Another 2% or so got no clear call; they are omitted. This is one part of a sample in which actives are shown more often than they occur. A number with no mark means an inactive call. Rule as the data show it: active = fluorescence intensity above about 16000; inconclusive = no clear call, values can overlap the other calls; inactive = below that.
# Assay: counter-screen for toxin protease inhibitors: compound fluorescence, primary screen, artefact control for toxin protease inhibitor project, biochemical, multiplex microsphere, HTS (AID 624483)
# Conditions: compound autofluorescence counterscreen, microsphere flow cytometry; stronger effect = higher value
row,Structure (SMILES),fluorescence intensity
1,COC(=O)C1=CN(C)C=C(C(=O)OC)C1c1ccc(Cl)cc1Cl,3960
2,Clc1ccc(C2=CSC3=Nc4cccc5cccc(c45)N23)cc1,21800 (active)
3,COCCNC(=O)c1ccc2nc(Cc3ccc(OC)c(OC)c3)oc2c1,4160
4,O=C(CCC1CCCN(Cc2ccc(O)c(Cl)c2)C1)NCc1ccccc1F (stereo not drawn),4480
5,CCOC(=O)C1CCN(C(=O)Cc2c(C(=O)O)[nH]c3ccccc23)CC1,24500 (active)
6,O=C1c2ccccc2C(=O)N1CCCCCCN1C(=O)c2ccccc2C1=O,3880
7,Cc1cc(C)c2cc(CN(Cc3nnnn3Cc3ccc(F)cc3)C3CCCC3)c(=O)[nH]c2c1,22000 (active)
8,O=C(COC(=O)CNC(=O)c1ccco1)Nc1ccc(F)cc1,3560
9,COc1ccc(N(CC(=O)N2CCCCCC2)S(=O)(=O)c2ccccc2)cc1,5240
10,CC(Oc1ccc(Cl)cc1Cl)C(=O)/C=C/N(C)C (stereo not drawn),18300 (active)
11,COc1cc(N2CCCC2)c(OC)cc1/C=C(/C#N)c1cccc(Br)c1,20000 (active)
12,O=C(CN1CCOCC1)N/N=C/c1ccc(-c2ccc(Br)cc2)o1,6290
13,CSc1ccc(CN2CCC2(C)C(=O)Nc2ccc(C)c(O)c2)cc1 (stereo not drawn),3540
14,Cc1ccc(NC(=O)c2oc(=O)c3ccccc3c2-c2ccccc2)c(C)c1,2070
15,CCCCN(CC)C(=O)CN(C)S(=O)(=O)c1cccc2nsnc12,6470
16,O=C(COC(=O)Cc1ccc(Br)cc1)Nc1ccc(N2CCOCC2)cc1,8590
17,O=S(=O)(NC1CC1)c1ccc(F)c(F)c1,5500
18,Cc1cccc(-n2ncc(Cl)c(Cl)c2=O)c1,3990
19,O=C(Nc1ccc2c(c1)CCC2)c1ccc(Br)s1,4300
20,CCCC(=O)N1CCC1(C)C(=O)NCc1ccc(C(C)C)cc1 (stereo not drawn),3880

row,Structure (SMILES),fluorescence intensity
1,Cc1ccc(S(=O)(=O)N2CCN(c3ccccc3)CC2)cc1C,4010
2,CCCCNC(=O)Nc1c(C)cc(SC#N)cc1C,2550
3,CCn1c(CN2C(=O)CSc3ccccc32)n[nH]c1=S,6470
4,CS(=O)(=O)N(CC(=O)N1CCc2ccccc2C1)c1ccc(Br)cc1,4000
5,COC(=O)C1C(=O)NCC1c1ccc(C)cc1 (stereo not drawn),15900
6,COc1cccc(CNC(=O)[C@@H]2CCCN2C(=O)[C@@H]2CCCN2C(=O)c2ccccc2)c1,6440
7,CNC(=O)c1csc(-c2ccccc2)n1,22300 (active)
8,C#CCOc1ccccc1/C=C1/C(=O)ON=C1C,4290
9,CCCn1nc2cc(C(=O)NCc3ccccc3)ccc2c1OCC,4050
10,O=C(NCc1ccc2c(c1)OCO2)C12CC3CC(CC(C3)C1)C2,21300 (active)
11,COc1cc(C(=O)NN(CCC#N)C2=NS(=O)(=O)c3ccccc32)cc(OC)c1OC,4420
12,CC/S(CC1CC1(Cl)Cl)=N\S(=O)(=O)c1ccc(C)cc1 (stereo not drawn),19500 (active)
13,Nc1nc2c(ncn2[C@@H]2O[C@H](CNS(=O)(=O)N3CCc4ccccc4C3)[C@@H](O)[C@H]2O)c(=O)[nH]1,5780
14,Nc1nc2c(ncn2[C@@H]2O[C@H](CNCc3ccc(OCCCN4CCOCC4)cc3)[C@@H](O)[C@H]2O)c(=O)[nH]1,6030
15,COC(=O)c1c(C)[nH]c(C(=O)NCCc2ccc(S(N)(=O)=O)cc2)c1C,3790
16,CC(=O)Nc1cccc(OCC(=O)/C=C2\N(C)c3ccccc3C2(C)C)c1,3790
17,COc1cccc(-c2ccc3c(c2)N(Cc2ccccc2OC)C(=O)C(C)S3)c1 (stereo not drawn),4210
18,CC1(C)OC(=O)C2=C(C[C@@H](C3CCCC3)O[C@@H]2c2ccc(Cl)cc2)O1,6120
19,COc1ccc(CCN2C(=O)C(C)=C(C)C2=O)cc1OC,3920
20,O=C(NCc1ccccc1Cl)C1CCCO1 (stereo not drawn),4090

row,Structure (SMILES),fluorescence intensity
1,O=C(Nc1cccc2c1CCCC2)c1ccc(F)cc1,4040
2,O=C(NCc1cccc(C(F)(F)F)c1)c1ccc2sc(COCCO)nc2c1,3760
3,COc1ccc(-n2c(=O)[nH]c3cc(C(=O)NCCc4ccc(OC)c(OC)c4)ccc3c2=O)c(OC)c1,3790
4,CC(=O)Nc1ccc(S(=O)(=O)N2CCN(S(=O)(=O)c3cccs3)CC2)cc1,6050
5,C=CCn1c(SCC(=O)NC(=O)Cc2ccccc2)nc2ccccc2c1=O,8750
6,Cc1ccc(C)c(NC(=O)c2ccc3nccnc3c2)c1,4320
7,Cc1[nH]c2ccccc2c1C(=O)CN1CC(C)CC(C)C1 (stereo not drawn),4370
8,CCOc1ccc(CCN2C(=S)N([C@@H](CC(C)C)CN3CCC[C@@H]3CN3C(=S)NC[C@@H]3Cc3ccc(O)cc3)C[C@@H]2Cc2ccc(O)cc2)cc1,6230
9,Cc1cccc(C)c1NC(=O)CN1CCN(c2ccc(F)cc2)CC1,5760
10,CCOC(=O)c1cnc(SCC(=O)Nc2cccc(OC)c2)nc1N,24000 (active)
11,Cn1c(SCC(=O)C(C)(C)C)nnc1-c1ccccn1,9760
12,CC(C)(O)C#Cc1ccc(CNC[C@H]2O[C@@H](n3cnc4c(=O)[nH]c(N)nc43)[C@H](O)[C@@H]2O)s1,6310
13,O=C(Nc1ccc2c(c1)OCCO2)C1c2ccccc2OCC(=O)N1Cc1ccccn1 (stereo not drawn),5110
14,CC(C)C[C@@H]1Cc2[nH][nH]c(=O)c2[C@H](CCc2ccccc2)O1,4470
15,Cc1cc2c(c(=O)n1C)C(C(C)C)C(C#N)=C(N)O2 (stereo not drawn),3460
16,COc1cccc(NC(=O)CCc2nnc3ccc(N4CCC(C)CC4)nn23)c1,5600
17,Cc1ccc(NC(=O)[C@H](Cc2ccccc2)NC(=O)CC[C@H]2O[C@@H](n3ccc(=O)[nH]c3=O)[C@H](O)[C@@H]2O)cc1C,5530
18,CS(=O)(=O)c1ccc2c(c1)SC1=NC(=O)/C(=C/c3ccco3)C(=N)N12,20000 (active)
